Source: PubChem BioAssay (NCI)
About 83,000 compounds went through this panel and 20% of them were active in at least one assay; those are over-represented in the sample as a whole.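 Activity criterion: percent growth below 10, measured after cells in 96-well plates were exposed to a single compound concentration for 48 hours.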 The source made the active and inactive calls.

Test system: SNB-75 CNS
Assay: NCI-60 one-dose screen, 48 h (100 = growth as untreated, 0 = no growth, -100 = all killed)
Conditions: 10 µM unless noted

Compound	growth
CC(C)C[C@H](NC(=O)/C=C/Cn1ccc2ccccc2c1=O)B(O)O	50.2% (inactive)
COc1ccc(N2CCN(CC(=O)N3CCN(c4nnc(-c5ccccc5)c(-c5ccccc5)n4)CC3)CC2)cc1	70.2% (inactive)
O=C(COc1ccc(/C=C2\Cc3ccccc3C2=O)cc1)c1ccc(Cl)cc1	94.5% (inactive)

Test system: SNB-19 CNS
Assay: as above
Conditions: 10 µM unless noted

Compound	growth
Cc1cc2c(cc1C)[n+](Cc1ccc3ccccc3n1)cn2Cc1ccc2ccccc2n1	16.4% (inactive)
CCOC(=O)c1sc(NC(=O)COc2cccc(/C=C3\Cc4ccc(Cl)cc4C3=O)c2)nc1C	99.9% (inactive)
COc1ccc(/C=C/C(=O)c2cccc(NS(C)(=O)=O)c2)cc1	87.9% (inactive)
CCOc1cc(/C=C/C(=O)CC(=O)/C=C/c2ccc(OC(=O)CNCCN(CC)CC)c(OCC)c2)ccc1OC(=O)CNCCN(CC)CC	11.4% (inactive)
CC[C@@H](c1ccc(O)c(O)c1)[C@@H](CC)c1ccc(O)c(O)c1	97.7% (inactive)
CCCCCc1c(C)[nH]c(/C=C2\N=C(c3ccc[nH]3)C=C2Oc2ccc(Cl)cc2)c1C	-32.9% [100 µM] (active)
O=C(O)C1CCN(S(=O)(=O)c2ccc(-c3ccccc3)cc2)CC1	103% (inactive)
CCCCCN1C(=O)CCC1=O	101% (inactive)
O=C(O)c1ccc(CNS(=O)(=O)c2ccc3ccccc3c2)cc1	104% (inactive)
COc1cc(-c2nc3sc4c(c3c(=O)[nH]2)CCCCCC4)cc(OC)c1OC	21.2% (inactive)
C/C(=C\CCc1ccoc1)CC/C=C(\C)CCCNc1ccc(F)cc1	97.7% (inactive)
COc1ccc2nc(N/N=C(\C)c3ccccn3)cc(C)c2c1	23.9% (inactive)
C/C(=C\CCc1ccoc1)CC/C=C(\C)CCCC1COC(=O)C1 (configuration not stated)	99.6% (inactive)
O=C(CNC(=O)c1cccc2ccccc12)Nc1ccccc1Cc1ccccc1	54.3% [5 µM] (inactive)
NS(=O)(=O)c1ccc(-n2ncc3c(NC4CCCCC4)ncnc32)cc1	94.1% (inactive)
COc1cc(/C=C/C(=O)CC(=O)/C=C/c2ccc(OC(=O)CCNC34CC5CC(CC(C5)C3)C4)c(OC)c2)ccc1OC(=O)CCNC12CC3CC(CC(C3)C1)C2	29.6% (inactive)
C/C(=C\CCc1ccoc1)CC/C=C(\C)CCCN1CCSCC1	87.8% (inactive)
COC(=O)[C@H]1[C@H]2C[C@@H]3c4[nH]c5cc(OC)ccc5c4CCN3C[C@H]2C[C@@H](OC(=O)/C=C/c2cc(OC)c(OC)c(OC)c2)[C@@H]1OC	49.9% (inactive)
Cc1c2oc3c(C)ccc(C(=O)OC(C)C4NC(=O)C(C(C)C)N(C)C(=O)CN(C)C(=O)C5CCCN5C(=O)C(C(C)C)NC4=O)c3nc-2c(C(=O)OC(C)C2NC(=O)C(C(C)C)N(C)C(=O)CN(C)C(=O)C3CCCN3C(=O)C(C(C)C)NC2=O)c(N)c1=O (configuration not stated)	3.31% (active)
CC(C)=CCCC(C)c1ccc(C)c2c1OCN(CC1CCNCC1)C2 (configuration not stated)	78.2% (inactive)

Compound	growth
Oc1ccccc1/C=N/N1CCCCCC1	97.1% (inactive)
CC[n+]1c(/C=C/c2ccc(N3CCCC3)cc2)cccc1/C=C/c1ccc(N2CCCC2)cc1	-93.9% (active)
O=C1Nc2ccc(C(=O)O)c(O)c2C1=O	107% (inactive)
CSc1nc2nc3c(c(-c4ccc(C)cc4)c2c(=O)[nH]1)CN(C)C/C3=C\c1ccc(C)cc1	97.3% (inactive)
O=C(/C=C/c1cccc(O)c1)c1cccc(-n2cc(-c3ccccc3)[nH]c2=O)c1	50% (inactive)
O=[N+]([O-])c1cc([N+](=O)[O-])c(N2CCCC2)cc1NN=C(c1ccc(O)cc1)c1ccc(O)cc1	37.3% (inactive)
CC1=C([Se]CC(OC(=O)[C@@H](CSSC(C)(C)C)NC(=O)C(C)(C)C)C(=O)NCCCCCC(=O)OCc2ccccc2)C(=O)c2ccccc2C1=O (some centres not stated)	-73.5% (active)
C[N+]1(C)C2CC[C@@H]1CC(OC(=O)C(O)c1ccccc1)C2 (some centres not stated)	110% (inactive)
O=C(O)CNC(=O)C1(N2C(=O)c3ccccc3C2=O)CCCC1	99% (inactive)
c1ccc(COc2ccc(Nc3ncnc4c3cnn4-c3ccccc3)cc2)cc1	96% (inactive)
Nc1ccccc1-c1ccn[nH]1	97.4% (inactive)
C/C(=C\CCc1ccoc1)CC/C=C(\C)CCCN1CCOCC1	67.5% (inactive)
O=C(NC1CCCCC1)c1ccc(Nc2ncnc3c2cnn3-c2ccccc2)cc1	48.7% (inactive)
Cc1ccc(-c2csc(N)n2)cc1	98.1% (inactive)
COC(=O)C1(NC(=O)CNC(=O)OCc2ccccc2)CCCC1	96.5% (inactive)
C[C@]12CC[C@H](O)CC1=CC[C@@H]1[C@@H]2CC[C@]2(C)C(c3cccnc3)=CC[C@@H]12	72.7% (inactive)
CC(C)C[C@H](NC(=O)/C=C/Cn1ccc2ccccc2c1=O)B(O)O	56.2% (inactive)
COc1ccc(N2CCN(CC(=O)N3CCN(c4nnc(-c5ccccc5)c(-c5ccccc5)n4)CC3)CC2)cc1	62.8% (inactive)
O=C(COc1ccc(/C=C2\Cc3ccccc3C2=O)cc1)c1ccc(Cl)cc1	95.7% (inactive)
